Active and inactive are the calls of the source. Unless noted, how the calls were made is not given here.
What was measured:
[1] = system: Wnt5a (protein binding on small-molecule microarray); test: Wnt5a binders on small-molecule microarray, primary screen, biophysical, 635/667 nm fluorescence (AID 1142); conditions: 635 nm fluorescence, higher = more signal;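 further: fluorescence read at 667 nm with signal to noise per printed feature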
[2] = cell viability in Huh7 cells, primary screen, cytotoxicity control for HCV replication inhibitor project, CellTiter-Glo luminescence, basal, 48 h (AID 1143); conditions: Huh7 HCV replicon, higher = more signal, called active from +8 up or from −8 down;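 further: Huh7 hepatoma cells carrying a hepatitis C replication reporter with no stimulus; test concentration not given here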
[3] = P. aeruginosa biofilm formation inhibitors, primary screen, PAO1 strain, BacTiter-Glo luminescence, LB-PBS (AID 1144); conditions: 12 h, higher = more signal
[4] = CREB reporter modulators without forskolin, primary screen, cell-based, PC12, CRE-LacZ reporter, unstimulated (AID 1145); conditions: no forskolin, luminescence, 4.5 h, higher = more signal, called active from +8 up or from −8 down
[5] = CREB reporter modulators under forskolin, primary screen, cell-based, PC12, CRE-LacZ reporter, forskolin-stimulated (AID 1146); conditions: luminescence, 4.5 h, higher = more signal, called active from +8 up or from −8 down;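 further: PC12 cells with 6xCRE LacZ reporter stimulated by forskolin 10 µM; beta-galactosidase reporter signal reflecting CREB driven transcription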
[6] = biological target: Streptavidin (Streptomyces avidinii) (UniProt P22629); test: streptavidin binders on small-molecule microarray, primary screen, artefact control for SMM compound annotation, biophysical, 635/667 nm fluorescence (AID 1147); conditions: streptavidin binding, higher = more signal;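 further: signal reflects streptavidin binding to arrayed compounds as a control protein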
[7] = small-molecule binders of probe aInhba, primary screen, biochemical, small-molecule microarray, 635/667 nm fluorescence (AID 1148); conditions: higher = more signal;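 further: score merges 667nm spot fluorescence with signal-to-noise for antibody binding to printed compounds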
Torsin-1A (Homo sapiens) [8] = biological target: Torsin-1A (Homo sapiens) (UniProt O14656); test: torsin A binders from cell lysate, primary screen, small-molecule microarray, wild-type, 635/667 nm (AID 1149); conditions: COS7 hTOR1A-WT lysate, 635 nm fluorescence, higher = more signal
Torsin-1A (Homo sapiens) [9] = biological target: Torsin-1A (Homo sapiens) (UniProt O14656); test: small-molecule binders of mutant TOR1A in lysate, primary screen, cell lysate, small-molecule microarray, COS7 lysate, 635/667 nm fluorescence (AID 1150); conditions: COS7 hTOR1A mutant lysate, 635 nm fluorescence, higher = more signal;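 further: score pools 667 nm emission and signal to noise measuring lysate protein binding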
[10] = system: Sonic hedgehog protein (Shh); test: small-molecule binders of Shh protein, primary screen, biochemical, small-molecule microarray, 635/667 nm fluorescence (AID 1151); conditions: small-molecule microarray binding, 635 nm fluorescence; higher = more signal;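 further: Shh protein binding to compounds spotted on small-molecule microarray slides; score combines spot fluorescence intensity with signal-to-noise across triplicate slides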
[11] = E. coli DRC41 culture turbidity changes, primary screen, E. coli filamentation inducer project, strain DRC41, OD650, 48 h (AID 1152);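 further: E. coli MC1000 strain DRC41 lacking acrAB efflux pump and sulA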; conditions: E. coli DRC41 (acrAB sulA), higher = more signal, called active from +8 up or from −8 down
[12] = small-molecule binders of probe aLefty1, primary screen, biochemical, small-molecule microarray, 635/667 nm fluorescence (AID 1153); conditions: higher = more signal;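 further: score merges spot fluorescence with signal-to-noise ratio from the scanned slide images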
[13] = PSAC antagonists in infected red cells, primary screen, cell-based, P. falciparum Indochina, OD700, 1 h (AID 1154); conditions: P. falciparum Indochina infected RBC osmotic lysis, higher = more signal, called active from +8 up or from −8 down
[14] = PSAC antagonists in infected red cells, primary screen, cell-based, P. falciparum Indochina, OD700, 2 h (AID 1155);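 further: lysis reports solute entry through the parasite surface anion channel PSAC; channel blockers reduce lysis of infected cells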; conditions: P. falciparum Indochina infected erythrocytes, osmotic lysis OD700; higher = more signal, called active from +8 up or from −8 down
[15] = osmotic lysis modulators in infected erythrocytes, primary screen, PSAC antagonist project, cell-based, P. falciparum Indochina, OD700, 3 h (AID 1156); conditions: higher = more signal, called active from +8 up or from −8 down
[16] = PSAC antagonists in infected red cells, primary screen, cell-based, P. falciparum Indochina, OD700, 18 h (AID 1157); conditions: P. falciparum Indochina infected erythrocytes, osmotic lysis OD700, 18 h; higher = more signal, called active from +8 up or from −8 down
[17] = modulators of S6 phosphorylation in cells, primary screen, cell-based, A549, cytoblot, luminescence, serum-stimulated (AID 1158); conditions: A549 phospho-S6 cytoblot, 5 h, higher = more signal;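 further: serum-stimulated A549 lung adenocarcinoma cells; signal is phosphorylated S6 detected by cytoblot immunostaining with HRP secondary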
[18] = biological target: NADPH oxidase 2 (Homo sapiens) (UniProt P04839); test: NOX2-dependent H2O2 signal modulators, primary screen, NOX inhibitor project, cell-based, HEK293-NOX2, PMA-stimulated, Amplex Red fluorescence (AID 1159); conditions: 45 min, higher = more signal, called active from +8 up or from −8 down; further: test concentration not given here
[19] = biological target: NADPH oxidase 4 (Homo sapiens) (UniProt Q9NPH5); test: NOX4-dependent H2O2 signal modulators, primary screen, NOX inhibitor project, cell-based, HEK293-NOX4, tetracycline-induced, Amplex Red fluorescence (AID 1160); conditions: 45 min, higher = more signal, called active from +8 up or from −8 down
[20] = biological target: NADPH oxidase 5 (Homo sapiens) (UniProt Q96PH1); test: NOX5-dependent H2O2 signal modulators, primary screen, NOX inhibitor project, cell-based, HEK293-NOX5, Amplex Red fluorescence (AID 1161); conditions: HEK293-NOX5, ionomycin, 45 min, higher = more signal
Chain of NADPH oxidase 5 (Homo sapiens) (Q96PH1 whole entry, looked up): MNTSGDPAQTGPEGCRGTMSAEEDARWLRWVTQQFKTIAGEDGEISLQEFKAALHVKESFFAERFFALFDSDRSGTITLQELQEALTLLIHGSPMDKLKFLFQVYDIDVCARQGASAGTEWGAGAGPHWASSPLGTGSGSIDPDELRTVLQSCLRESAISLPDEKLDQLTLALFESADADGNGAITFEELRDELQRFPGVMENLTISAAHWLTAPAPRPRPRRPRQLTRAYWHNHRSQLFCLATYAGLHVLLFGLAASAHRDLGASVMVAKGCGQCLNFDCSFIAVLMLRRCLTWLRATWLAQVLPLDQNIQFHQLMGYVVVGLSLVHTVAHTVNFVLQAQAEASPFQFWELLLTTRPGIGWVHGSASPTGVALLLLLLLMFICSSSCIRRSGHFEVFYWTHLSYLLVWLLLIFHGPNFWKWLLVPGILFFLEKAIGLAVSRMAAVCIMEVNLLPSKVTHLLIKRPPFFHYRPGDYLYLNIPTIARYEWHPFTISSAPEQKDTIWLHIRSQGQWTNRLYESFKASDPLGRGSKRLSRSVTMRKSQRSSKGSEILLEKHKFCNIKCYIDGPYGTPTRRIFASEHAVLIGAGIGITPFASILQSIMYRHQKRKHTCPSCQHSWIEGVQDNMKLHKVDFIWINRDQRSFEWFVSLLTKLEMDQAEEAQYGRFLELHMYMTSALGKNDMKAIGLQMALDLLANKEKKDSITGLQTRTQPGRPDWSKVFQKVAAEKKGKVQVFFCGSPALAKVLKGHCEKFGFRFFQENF

Chain of Streptavidin (Streptomyces avidinii) (P22629 whole entry, looked up): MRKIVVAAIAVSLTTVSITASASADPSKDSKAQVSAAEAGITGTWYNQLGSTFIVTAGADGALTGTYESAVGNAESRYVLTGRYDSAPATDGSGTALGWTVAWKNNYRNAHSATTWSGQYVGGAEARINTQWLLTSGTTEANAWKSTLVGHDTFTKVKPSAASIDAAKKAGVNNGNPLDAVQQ
Chain of NADPH oxidase 4 (Homo sapiens) (Q9NPH5 whole entry, looked up): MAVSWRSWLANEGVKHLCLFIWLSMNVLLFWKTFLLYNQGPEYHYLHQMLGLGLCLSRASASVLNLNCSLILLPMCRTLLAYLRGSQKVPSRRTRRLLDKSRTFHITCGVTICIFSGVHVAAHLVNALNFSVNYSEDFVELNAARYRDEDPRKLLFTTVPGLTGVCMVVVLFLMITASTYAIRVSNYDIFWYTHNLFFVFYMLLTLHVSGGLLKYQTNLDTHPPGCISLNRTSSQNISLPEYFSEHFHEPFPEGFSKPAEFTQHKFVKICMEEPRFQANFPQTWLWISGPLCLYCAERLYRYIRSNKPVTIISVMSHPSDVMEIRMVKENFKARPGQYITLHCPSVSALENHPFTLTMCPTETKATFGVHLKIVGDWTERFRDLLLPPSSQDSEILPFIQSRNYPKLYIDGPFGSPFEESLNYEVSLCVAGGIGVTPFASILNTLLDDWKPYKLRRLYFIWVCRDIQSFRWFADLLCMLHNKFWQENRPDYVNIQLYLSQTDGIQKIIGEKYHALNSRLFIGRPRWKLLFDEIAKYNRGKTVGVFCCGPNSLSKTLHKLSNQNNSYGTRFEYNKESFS
Chain of NADPH oxidase 2 (Homo sapiens) (P04839 whole entry, looked up): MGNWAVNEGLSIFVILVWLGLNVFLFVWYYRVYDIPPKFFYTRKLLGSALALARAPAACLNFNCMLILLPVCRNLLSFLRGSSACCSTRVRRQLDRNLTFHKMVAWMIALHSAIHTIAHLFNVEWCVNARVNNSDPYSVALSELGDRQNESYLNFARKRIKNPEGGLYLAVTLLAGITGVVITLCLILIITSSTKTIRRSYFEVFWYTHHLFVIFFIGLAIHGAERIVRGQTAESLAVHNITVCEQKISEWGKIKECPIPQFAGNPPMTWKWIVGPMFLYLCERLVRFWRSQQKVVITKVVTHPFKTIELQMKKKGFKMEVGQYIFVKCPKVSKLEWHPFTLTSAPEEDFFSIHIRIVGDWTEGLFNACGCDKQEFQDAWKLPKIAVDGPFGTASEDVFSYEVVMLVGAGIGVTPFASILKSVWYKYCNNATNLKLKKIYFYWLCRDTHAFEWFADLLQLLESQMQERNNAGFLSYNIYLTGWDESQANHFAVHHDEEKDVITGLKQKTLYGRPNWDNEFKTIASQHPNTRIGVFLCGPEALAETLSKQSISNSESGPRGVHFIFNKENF
Chain of Torsin-1A (Homo sapiens) (O14656 whole entry, looked up): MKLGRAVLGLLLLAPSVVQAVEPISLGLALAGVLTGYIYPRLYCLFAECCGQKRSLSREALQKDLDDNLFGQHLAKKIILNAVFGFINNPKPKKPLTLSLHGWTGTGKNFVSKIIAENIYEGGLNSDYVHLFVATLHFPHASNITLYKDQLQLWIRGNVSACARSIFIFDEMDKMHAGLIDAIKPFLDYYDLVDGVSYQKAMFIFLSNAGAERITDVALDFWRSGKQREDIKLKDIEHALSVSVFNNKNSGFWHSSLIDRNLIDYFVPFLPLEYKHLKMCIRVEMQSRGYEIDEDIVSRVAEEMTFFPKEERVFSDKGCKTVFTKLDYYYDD

Structure (SMILES): COC(=O)c1ccc(OC)c(/C=C\CC(CCc2ccccc2)OC(=O)c2ccncc2)c1 (stereo not given)
- composite z-score [1]: -0.272
- z-score [2]: -1.66 (inactive)
- z-score [3]: 1.02 (inactive)
- z-score [4]: 1.75 (inactive)
- z-score [5]: 0.455 (inactive)
- composite z-score [6]: 0.925
- composite z-score [7]: -0.404
- composite z-score (Torsin-1A (Homo sapiens) [8]): 0.175
- composite z-score (Torsin-1A (Homo sapiens) [9]): 0.092
- composite z-score [10]: 1.25
- z-score [11]: -0.295 (inactive)
- composite z-score [12]: -0.251
- z-score [13]: 17.9 (active)
- z-score [14]: 3.19 (inactive)
- z-score [15]: 0.533 (inactive)
- z-score [16]: 0.672 (inactive)
- z-score [17]: -0.224
- z-score [18]: -0.392 (inactive)
- z-score [19]: 0.67 (inactive)
- z-score [20]: -0.11

Structure (SMILES): COC(=O)C(CC#Cc1ccc2c(c1)[C@]1(C(=O)N2)[C@H](c2ccc(O)cc2)N2[C@H](c3ccccc3)[C@H](c3ccccc3)OC(=O)[C@H]2[C@@H]1C(=O)O)C(=O)OC
- composite z-score [1]: -0.198
- z-score [2]: -0.627 (inactive)
- z-score [3]: -0.191 (inactive)
- z-score [4]: 0.389 (inactive)
- z-score [5]: 0.416 (inactive)
- composite z-score [6]: -0.0974
- composite z-score [7]: -0.212
- composite z-score (Torsin-1A (Homo sapiens) [8]): -0.295
- composite z-score (Torsin-1A (Homo sapiens) [9]): 0.168
- composite z-score [10]: 0.262
- z-score [11]: -1.42 (inactive)
- composite z-score [12]: 0.0315
- z-score [13]: 0.489 (inactive)
- z-score [14]: -0.18 (inactive)
- z-score [15]: -0.258 (inactive)
- z-score [16]: -0.367 (inactive)
- z-score [17]: -0.351
- z-score [18]: 1.42 (inactive)
- z-score [19]: 0.0467 (inactive)
- z-score [20]: 1.29

Structure (SMILES): CCCNC(=O)[C@@H]1c2ccccc2C(=O)N(CC23CC4CC(CC(C4)C2)C3)[C@H]1c1ccc(CO)cc1
- composite z-score [1]: 0.435
- z-score [2]: -4.68 (inactive)
- z-score [3]: -0.929 (inactive)
- z-score [4]: 0.764 (inactive)
- z-score [5]: -0.517 (inactive)
- composite z-score [6]: 0.673
- composite z-score [7]: -0.118
- composite z-score (Torsin-1A (Homo sapiens) [8]): 0.92
- composite z-score (Torsin-1A (Homo sapiens) [9]): -0.0207
- composite z-score [10]: 1.05
- z-score [11]: -0.59 (inactive)
- composite z-score [12]: 0.376
- z-score [13]: 2.45 (inactive)
- z-score [14]: 0.79 (inactive)
- z-score [15]: 1.88 (inactive)
- z-score [16]: 0.276 (inactive)
- z-score [17]: 0.171
- z-score [18]: 0.717 (inactive)
- z-score [19]: -1.2 (inactive)
- z-score [20]: -2.76

Structure (SMILES): C=C(C)[C@@H]1CC=C(C(O)C2C=CC3C(=O)N(C4CCCCC4)C(=O)C3N2Nc2ccc(OC)cc2)CC1 (stereo not given in full)
- composite z-score [1]: 0.187
- z-score [2]: -1.7 (inactive)
- z-score [3]: -0.645 (inactive)
- z-score [4]: 0.369 (inactive)
- z-score [5]: -0.317 (inactive)
- composite z-score [6]: 1.12
- composite z-score [7]: -0.0521
- composite z-score (Torsin-1A (Homo sapiens) [8]): -0.0445
- composite z-score (Torsin-1A (Homo sapiens) [9]): 0.6
- composite z-score [10]: 0.966
- z-score [11]: -0.441 (inactive)
- composite z-score [12]: 0.203
- z-score [13]: 1.75 (inactive)
- z-score [14]: 0.415 (inactive)
- z-score [15]: 0.604 (inactive)
- z-score [16]: 0.56 (inactive)
- z-score [17]: -0.14
- z-score [18]: 0.191 (inactive)
- z-score [19]: -1.34 (inactive)
- z-score [20]: -2.14

Structure (SMILES): COCC(=C=CC[C@@H](O)c1ccccc1OCCO)C[C@@H](O)COCc1ccccc1
- composite z-score [1]: 0.561
- z-score [2]: -1.43 (inactive)
- z-score [3]: -0.137 (inactive)
- z-score [4]: 8.9 (active)
- z-score [5]: -1.46 (inactive)
- composite z-score [6]: -0.236
- composite z-score [7]: 0.799
- composite z-score (Torsin-1A (Homo sapiens) [8]): 1.26
- composite z-score (Torsin-1A (Homo sapiens) [9]): 0.717
- composite z-score [10]: 0.709
- z-score [11]: 2.01 (inactive)
- composite z-score [12]: 0.455
- z-score [13]: 6.15 (inactive)
- z-score [14]: -0.29 (inactive)
- z-score [15]: 0.66 (inactive)
- z-score [16]: -1.22 (inactive)
- z-score [17]: 0.719
- z-score [18]: 0.547 (inactive)
- z-score [19]: 1.31 (inactive)
- z-score [20]: -1.66

Structure (SMILES): C=CC[C@@]1(C(=O)NCCN2CCOCC2)N=C(c2ccc(OCCCO)cc2)O[C@@H]1c1ccccc1
- composite z-score [1]: 1.32
- z-score [2]: -0.914 (inactive)
- z-score [3]: -0.299 (inactive)
- z-score [4]: 0.54 (inactive)
- z-score [5]: -0.0392 (inactive)
- composite z-score [6]: 0.803
- composite z-score [7]: 0.328
- composite z-score (Torsin-1A (Homo sapiens) [8]): 1.24
- composite z-score (Torsin-1A (Homo sapiens) [9]): 0.94
- composite z-score [10]: 2.1
- z-score [11]: -0.302 (inactive)
- composite z-score [12]: 0.562
- z-score [13]: 18.7 (active)
- z-score [14]: 3.03 (inactive)
- z-score [15]: 1.55 (inactive)
- z-score [16]: 0.863 (inactive)
- z-score [17]: -0.501
- z-score [18]: 0.48 (inactive)
- z-score [19]: 0.62 (inactive)
- z-score [20]: -0.092

Structure (SMILES): O=C1N(CCS(=O)(=O)c2ccccc2)Cc2ccccc2C[C@@]12COC(c1ccc(OCCCO)cc1)=N2
- composite z-score [1]: 0.933
- z-score [2]: -4.36 (inactive)
- z-score [3]: 0.898 (inactive)
- z-score [4]: -0.183 (inactive)
- z-score [5]: -2.06 (inactive)
- composite z-score [6]: 0.758
- composite z-score [7]: 0.325
- composite z-score (Torsin-1A (Homo sapiens) [8]): 0.701
- composite z-score (Torsin-1A (Homo sapiens) [9]): 0.945
- composite z-score [10]: 2.03
- z-score [11]: -2.34 (inactive)
- composite z-score [12]: 0.153
- z-score [13]: 25.9 (active)
- z-score [14]: 15.1 (active)
- z-score [15]: 4.23 (inactive)
- z-score [16]: 2.14 (inactive)
- z-score [17]: -0.0579
- z-score [18]: -5.26 (inactive)
- z-score [19]: -0.159 (inactive)
- z-score [20]: -3.16

Structure (SMILES): CN(C)CCCCCCNC(=O)[C@@H]1C[C@@H]2C(=O)NCC(=O)N2[C@@H]1c1ccc(O)cc1
- composite z-score [1]: 0.781
- z-score [2]: -0.981 (inactive)
- z-score [3]: -0.162 (inactive)
- z-score [4]: 0.147 (inactive)
- z-score [5]: 0.625 (inactive)
- composite z-score [6]: 0.28
- composite z-score [7]: -0.102
- composite z-score (Torsin-1A (Homo sapiens) [8]): 0.97
- composite z-score (Torsin-1A (Homo sapiens) [9]): 1.32
- composite z-score [10]: 1.93
- z-score [11]: -0.407 (inactive)
- composite z-score [12]: 0.298
- z-score [13]: 0.755 (inactive)
- z-score [14]: -0.296 (inactive)
- z-score [15]: 0.794 (inactive)
- z-score [16]: -0.114 (inactive)
- z-score [17]: -0.341
- z-score [18]: -0.289 (inactive)
- z-score [19]: 0.12 (inactive)
- z-score [20]: 0.524

Structure (SMILES): CC(C)C[C@@H]1NC(=O)[C@@H]2C[C@H](C(=O)NCc3ccc(F)cc3)[C@H](c3ccc(O)cc3)N2C1=O
- composite z-score [1]: 0.187
- z-score [2]: -0.393 (inactive)
- z-score [3]: -0.0526 (inactive)
- z-score [4]: -0.26 (inactive)
- z-score [5]: -0.101 (inactive)
- composite z-score [6]: -0.419
- composite z-score [7]: -0.118
- composite z-score (Torsin-1A (Homo sapiens) [8]): 0.483
- composite z-score (Torsin-1A (Homo sapiens) [9]): 0.44
- composite z-score [10]: 1.46
- z-score [11]: 0.227 (inactive)
- composite z-score [12]: -0.0559
- z-score [13]: 1.46 (inactive)
- z-score [14]: 0.328 (inactive)
- z-score [15]: -1.64 (inactive)
- z-score [16]: 0.424 (inactive)
- z-score [17]: 0.0668
- z-score [18]: 0.468 (inactive)
- z-score [19]: -0.106 (inactive)
- z-score [20]: 1.18

— PubChem BioAssay
